# T1: DVL2 416-511 DEP (domain begin residue: 416, domain end residue: 511), O14641
# T1 chain: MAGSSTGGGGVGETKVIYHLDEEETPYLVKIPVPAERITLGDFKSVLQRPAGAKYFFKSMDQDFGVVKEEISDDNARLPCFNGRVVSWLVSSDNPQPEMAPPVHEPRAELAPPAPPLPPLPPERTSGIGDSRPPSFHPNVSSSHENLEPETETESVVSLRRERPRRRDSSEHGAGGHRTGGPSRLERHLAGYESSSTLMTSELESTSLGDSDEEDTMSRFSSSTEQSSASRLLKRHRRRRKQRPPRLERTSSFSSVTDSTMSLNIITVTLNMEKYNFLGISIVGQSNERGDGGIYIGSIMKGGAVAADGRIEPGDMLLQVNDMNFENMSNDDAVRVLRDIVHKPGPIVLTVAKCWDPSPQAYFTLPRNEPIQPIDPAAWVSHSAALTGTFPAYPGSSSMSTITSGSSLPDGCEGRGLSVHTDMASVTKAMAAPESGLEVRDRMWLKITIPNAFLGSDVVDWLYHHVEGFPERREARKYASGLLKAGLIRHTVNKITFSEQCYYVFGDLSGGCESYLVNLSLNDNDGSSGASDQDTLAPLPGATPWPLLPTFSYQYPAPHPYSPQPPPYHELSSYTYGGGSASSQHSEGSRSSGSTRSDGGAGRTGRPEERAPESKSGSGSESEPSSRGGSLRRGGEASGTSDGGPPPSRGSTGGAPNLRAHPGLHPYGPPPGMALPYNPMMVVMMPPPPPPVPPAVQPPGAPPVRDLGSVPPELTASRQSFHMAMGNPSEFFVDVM
# T2: DOK2 146-252 IRS (domain begin residue: 146, domain end residue: 252), O60496
# T2 chain: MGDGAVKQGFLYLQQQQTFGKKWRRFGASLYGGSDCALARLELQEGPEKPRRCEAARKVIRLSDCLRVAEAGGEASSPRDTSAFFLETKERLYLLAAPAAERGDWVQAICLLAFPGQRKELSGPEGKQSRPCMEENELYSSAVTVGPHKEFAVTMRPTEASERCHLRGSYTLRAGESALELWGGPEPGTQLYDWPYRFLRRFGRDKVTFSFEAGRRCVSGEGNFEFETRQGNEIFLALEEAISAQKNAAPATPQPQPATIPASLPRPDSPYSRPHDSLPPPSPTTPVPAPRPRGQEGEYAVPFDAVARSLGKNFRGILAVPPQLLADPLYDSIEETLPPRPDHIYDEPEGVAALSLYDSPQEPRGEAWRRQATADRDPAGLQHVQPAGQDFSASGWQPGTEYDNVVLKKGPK
# T3: DOK3 213-322 IRS (domain begin residue: 213, domain end residue: 322), Q7L591
# T3 chain: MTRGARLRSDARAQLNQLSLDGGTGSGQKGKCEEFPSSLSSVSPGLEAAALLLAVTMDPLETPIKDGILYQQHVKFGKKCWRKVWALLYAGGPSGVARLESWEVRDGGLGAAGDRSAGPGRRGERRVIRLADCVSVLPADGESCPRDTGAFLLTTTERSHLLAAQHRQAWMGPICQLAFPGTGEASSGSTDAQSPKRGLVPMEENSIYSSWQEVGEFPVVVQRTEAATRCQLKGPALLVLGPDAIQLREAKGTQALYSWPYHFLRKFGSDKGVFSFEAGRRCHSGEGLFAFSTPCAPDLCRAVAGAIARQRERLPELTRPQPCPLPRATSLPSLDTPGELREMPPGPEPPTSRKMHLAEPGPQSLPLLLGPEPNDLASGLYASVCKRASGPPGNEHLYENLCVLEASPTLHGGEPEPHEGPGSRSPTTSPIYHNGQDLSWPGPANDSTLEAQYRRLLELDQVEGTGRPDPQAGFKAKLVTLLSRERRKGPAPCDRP
# T4: DVL3 407-503 DEP (domain begin residue: 407, domain end residue: 503), Q92997
# T4 chain: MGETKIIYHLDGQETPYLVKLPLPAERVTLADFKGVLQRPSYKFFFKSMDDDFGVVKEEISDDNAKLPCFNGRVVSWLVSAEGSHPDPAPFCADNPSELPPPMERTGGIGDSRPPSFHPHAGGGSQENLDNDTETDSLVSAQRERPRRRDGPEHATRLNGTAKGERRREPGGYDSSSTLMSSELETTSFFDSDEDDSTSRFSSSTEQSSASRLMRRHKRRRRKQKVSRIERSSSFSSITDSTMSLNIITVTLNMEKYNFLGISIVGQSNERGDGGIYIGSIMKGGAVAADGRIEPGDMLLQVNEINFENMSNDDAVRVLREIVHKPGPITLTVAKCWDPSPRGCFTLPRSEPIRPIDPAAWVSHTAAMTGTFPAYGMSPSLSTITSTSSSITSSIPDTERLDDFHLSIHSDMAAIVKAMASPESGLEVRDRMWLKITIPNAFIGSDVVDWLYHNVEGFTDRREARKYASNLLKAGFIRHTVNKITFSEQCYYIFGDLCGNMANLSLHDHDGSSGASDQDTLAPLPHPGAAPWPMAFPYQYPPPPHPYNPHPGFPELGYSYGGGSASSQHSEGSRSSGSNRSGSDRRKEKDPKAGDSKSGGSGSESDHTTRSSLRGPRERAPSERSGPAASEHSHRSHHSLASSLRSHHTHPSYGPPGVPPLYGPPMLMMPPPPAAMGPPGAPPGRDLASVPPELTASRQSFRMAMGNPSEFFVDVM
# T5: DVL1 406-503 DEP (domain begin residue: 406, domain end residue: 503), O14640
# T5 chain: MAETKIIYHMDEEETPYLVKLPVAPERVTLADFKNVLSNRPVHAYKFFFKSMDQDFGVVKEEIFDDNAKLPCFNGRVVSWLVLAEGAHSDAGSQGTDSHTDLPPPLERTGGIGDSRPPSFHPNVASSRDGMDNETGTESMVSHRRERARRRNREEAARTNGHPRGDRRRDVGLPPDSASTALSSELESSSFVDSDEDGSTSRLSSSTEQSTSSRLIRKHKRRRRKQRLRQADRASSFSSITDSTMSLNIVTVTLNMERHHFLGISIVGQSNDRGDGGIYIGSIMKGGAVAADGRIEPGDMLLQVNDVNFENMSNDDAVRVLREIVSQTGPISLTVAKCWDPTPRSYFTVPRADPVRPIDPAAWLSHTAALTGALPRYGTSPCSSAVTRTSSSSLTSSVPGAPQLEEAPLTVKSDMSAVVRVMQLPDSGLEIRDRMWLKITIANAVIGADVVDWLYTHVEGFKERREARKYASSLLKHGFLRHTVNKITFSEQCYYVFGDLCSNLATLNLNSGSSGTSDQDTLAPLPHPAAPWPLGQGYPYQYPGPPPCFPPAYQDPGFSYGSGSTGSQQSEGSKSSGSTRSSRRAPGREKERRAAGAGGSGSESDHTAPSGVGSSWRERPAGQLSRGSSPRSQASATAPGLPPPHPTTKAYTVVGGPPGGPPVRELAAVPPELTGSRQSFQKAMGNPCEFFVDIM
# T6: DOK7 105-219 IRS (domain begin residue: 105, domain end residue: 219), Q18PE1
# T6 chain: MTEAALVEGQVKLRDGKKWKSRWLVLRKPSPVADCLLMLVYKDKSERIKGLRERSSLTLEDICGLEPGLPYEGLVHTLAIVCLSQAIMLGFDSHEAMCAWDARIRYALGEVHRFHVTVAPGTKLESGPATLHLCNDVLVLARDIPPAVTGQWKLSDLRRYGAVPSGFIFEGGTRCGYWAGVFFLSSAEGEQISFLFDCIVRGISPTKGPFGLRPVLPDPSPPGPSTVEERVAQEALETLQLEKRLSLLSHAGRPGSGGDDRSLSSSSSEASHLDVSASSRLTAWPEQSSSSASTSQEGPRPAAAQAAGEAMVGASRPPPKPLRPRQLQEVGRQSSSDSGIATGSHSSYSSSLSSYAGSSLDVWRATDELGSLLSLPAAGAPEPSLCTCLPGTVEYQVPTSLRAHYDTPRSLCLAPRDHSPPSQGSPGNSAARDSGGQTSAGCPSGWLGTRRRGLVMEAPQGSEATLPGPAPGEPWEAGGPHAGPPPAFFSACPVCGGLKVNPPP
# How the values were obtained:
# Test in all cases: phage ELISA signal ratio (GST-PRM binding over GST background); higher = stronger binding of peptide-phage to the PRM
# [1] = molecular target: T1, DVL2 416-511 DEP (domain begin residue: …
# Summary of the method: (§1)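 Each value is the phage ELISA signal on the glutathione S-transferase (GST)-domain fusion divided by the signal on GST alone. Human peptide recognition domains were expressed in 96-well plates, fused to the C-terminus of GST, and selected against an M13 phage library carrying randomized, cysteine-free, glycine-flanked hexadecapeptides on the gene-8 major coat protein. After five selection rounds, approximately 48 individual clones from rounds 4 and 5 were tested by phage ELISA, and positive clones were sequenced.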
# [2] = molecular target: T2, DOK2 146-252 IRS (domain begin residue: …
# Summary of the method: as §1
# [3] = molecular target: DOK4 130-237 IRS (domain begin residue: 130, domain end residue: 237), Q8TEW6
# Summary of the method: as §1
# [4] = molecular target: T3, DOK3 213-322 IRS (domain begin residue: …
# Summary of the method: as §1
# [5] = molecular target: DYNLL1 1-89 Dynein_light (domain begin residue: 1, domain end residue: 89), P63167
# Summary of the method: as §1
# [6] = molecular target: T4, DVL3 407-503 DEP (domain begin residue: …
# Summary of the method: as §1
# [7] = molecular target: T5, DVL1 406-503 DEP (domain begin residue: …
# Summary of the method: as §1
# [8] = molecular target: T6, DOK7 105-219 IRS (domain begin residue: …
# Summary of the method: as §1
# [9] = molecular target: DOK5 130-237 IRS (domain begin residue: 130, domain end residue: 237), Q9P104
# Summary of the method: as §1
# Sequence of DOK4 130-237 IRS (domain begin residue: 130, domain end residue: 237), Q8TEW6 (Q8TEW6 whole entry): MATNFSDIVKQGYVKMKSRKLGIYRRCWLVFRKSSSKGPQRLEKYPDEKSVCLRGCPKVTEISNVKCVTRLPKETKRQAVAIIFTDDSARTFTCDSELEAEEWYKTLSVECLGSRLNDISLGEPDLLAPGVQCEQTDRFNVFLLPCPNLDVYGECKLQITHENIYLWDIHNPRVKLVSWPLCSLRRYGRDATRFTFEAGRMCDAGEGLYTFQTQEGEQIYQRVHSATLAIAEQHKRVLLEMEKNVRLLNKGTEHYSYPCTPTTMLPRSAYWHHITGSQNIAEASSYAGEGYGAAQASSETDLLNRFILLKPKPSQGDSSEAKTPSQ
# Sequence of DYNLL1 1-89 Dynein_light (domain begin residue: 1, domain end residue: 89), P63167 (P63167 whole entry): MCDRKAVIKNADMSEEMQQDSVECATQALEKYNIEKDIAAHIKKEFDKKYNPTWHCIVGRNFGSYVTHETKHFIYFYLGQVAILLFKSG
binder,measurement,setting,value
PLENPTYKDGLWWWSV,phage ELISA signal ratio,[1],24.4
EWVEWVSPWMVEHGDW,phage ELISA signal ratio,[2],17.8
HLTGQEGDWIWHWLEN,phage ELISA signal ratio,[2],10.4
QFIVWENEYYEHWGGK,phage ELISA signal ratio,[2],21.1
DDMIWQWQMNPIWMMD,phage ELISA signal ratio,[3],11.5
VWEEVMTMEQWQWHNF,phage ELISA signal ratio,[4],5.77
VQTDWYGVDGFWVPVL,phage ELISA signal ratio,[5],18.1
EWMWMDNPGFHMTEAT,phage ELISA signal ratio,[2],13.6
PKYQFSLSAESLQWLM,phage ELISA signal ratio,[6],18.1
KWMIDLTDWEAYWVPS,phage ELISA signal ratio,[1],26.7
YQPDMRMQDGKWYWII,phage ELISA signal ratio,[1],20.4
QAVPMWQDEHGYWWWN,phage ELISA signal ratio,[1],33.3
WEWQFWQDYMAQFPSE,phage ELISA signal ratio,[7],3.48
EHLRPEMDWTYVWWEH,phage ELISA signal ratio,[3],4.35
WEWSQEIWLPPHMMVD,phage ELISA signal ratio,[4],12.3
FETTWVLENGWWLPQA,phage ELISA signal ratio,[8],9.36
PEQMEYWTWSPLHVSQ,phage ELISA signal ratio,[3],13.1
WPEGIKYTWVKEHETE,phage ELISA signal ratio,[3],8.42
VIWTWNPMAGMEAWNI,phage ELISA signal ratio,[3],5.11
MWFWNLDEAMPIWTAM,phage ELISA signal ratio,[1],13.3
YETPEPQWLWVMNPIH,phage ELISA signal ratio,[3],14.6
TQTSWWWSETPMFPFM,phage ELISA signal ratio,[5],3.08
TQTGMWDETDSREHWD,phage ELISA signal ratio,[5],11.5
QWMDLNDLQWTYNPWY,phage ELISA signal ratio,[3],11.2
IEWTHTNWEWNKMETQ,phage ELISA signal ratio,[3],11.9
WQMNHLEEWRAYAETL,phage ELISA signal ratio,[6],24.2
GVGWAKQIEWTVSPMM,phage ELISA signal ratio,[9],3.95
WTQTEDPWEYTWLDLV,phage ELISA signal ratio,[5],17.8
EQLWWSNPLWTEGIEE,phage ELISA signal ratio,[2],16.1
VFWENQHWMQDLNPEW,phage ELISA signal ratio,[1],26.1
YELSWTHTPWSHFIAT,phage ELISA signal ratio,[3],6.86
TQTEFYASDWWMMENV,phage ELISA signal ratio,[5],15.6
VQTDPWVGQLGDFMFV,phage ELISA signal ratio,[5],17.1
DWVWTIPFEQVFSEVM,phage ELISA signal ratio,[9],4.96
TQTPVWGMDGWMWVTV,phage ELISA signal ratio,[5],19.5
MWYWDPGENTAIWVEQ,phage ELISA signal ratio,[1],22.1
EMWYWDAVQGVPYKQG,phage ELISA signal ratio,[1],23.9
PYTWYENPLWVPSPME,phage ELISA signal ratio,[2],15.2
MDGWFWDHAPHFTMDF,phage ELISA signal ratio,[6],4.23
AYYWSITLGDIVYMVD,phage ELISA signal ratio,[1],16.1
DLDFMWWDNPVHETDL,phage ELISA signal ratio,[2],16.8
VVNEQHGWKWMILEHE,phage ELISA signal ratio,[2],20.7
NQLRFNPQWTVPNFRN,phage ELISA signal ratio,[4],3.31
MWEWTDNPSYTIPGQQ,phage ELISA signal ratio,[3],7.86
GWDDQIWTWSPMYMPV,phage ELISA signal ratio,[3],19
PDLAAWRIWIMEEEQV,phage ELISA signal ratio,[6],22.4
LWFWDVETGNAYKTQE,phage ELISA signal ratio,[1],14.1
VHWTLQSVTDWKWVPQ,phage ELISA signal ratio,[7],31.9
YWFWNPEIMDAQYMPV,phage ELISA signal ratio,[1],7.02
DEWKWFDMVGTQTQTP,phage ELISA signal ratio,[2],16.8
SQTEWDWLEREWKPSI,phage ELISA signal ratio,[5],19.4
PETPYFSDGMWWWVKP,phage ELISA signal ratio,[1],28.8
FEWTSSPVWSDHQEHN,phage ELISA signal ratio,[3],11.5
LQTPDWMWAPNVLESM,phage ELISA signal ratio,[5],6.16
IYWDWEDGYIYEHQPE,phage ELISA signal ratio,[1],18.2
GHNEIMTIQQHATWLY,phage ELISA signal ratio,[4],5.54
EYKTMPWEEIMMPYNY,phage ELISA signal ratio,[4],3.85

# From the supplement of paper PMC7724964
